Measured values as given in PubChem BioAssay (EPA / NIEHS).
Results filed as inconclusive are left out. The source made the active and inactive calls. Rule for the calls: active = hit-call score of the fitted dose curve at least 0.9, where 1 is the maximum; inconclusive = response in the unintended direction; inactive = score below 0.9.

test: ATG_XTT_Cytotoxicity: Cytotoxicity Assessment in the Attagene TRANS-FACTORIAL HepG2 Assay (AID 2283584);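 for AC50: cells exposed to compound for 24 h before reading; active means loss of viability signal versus DMSO baseline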
Description: ATG_XTT_Cytotoxicity is a cell-based, single-readout assay that uses HepG2, a human liver cell line, with measurements taken at 24 hours after chemical dosing in a 24-well plate.ATG_XTT_Cytotoxicity is one of one assay component(s) measured or calculated from the ATG_XTT_Cytotoxicity assay. It is designed to make measurements of cell number, a form of viability reporter, as detected with […] signals by XTT cytotoxicity assay technology.Data from the assay component ATG_XTT_Cytotoxicity was analyzed into 1 assay endpoint. This assay endpoint, ATG_XTT_Cytotoxicity, was analyzed in the positive analysis fitting direction relative to DMSO as the negative control and baseline of activity. Using a type of viability reporter, loss-of-signal activity can be used to understand changes in the viability. Furthermore, this assay endpoint can be referred to as a primary readout, because the performed assay has only produced 1 assay endpoint. To generalize the intended target to other relatable targets, this assay endpoint is annotated to the cell cycle intended target family, where the subfamily is cytotoxicity.
Human liver HepG2 cells are transiently transfected with multiple reporter transcription units (MRTUs) in 6-well plates using FuGene 6 reagent (Roche; 3 ml FuGene/1 mg DNA). The MRTU constructs are regulated by a cis-regulating element (promoter). […] A major difference between the CIS and TRANS system is that in CIS activities of endogenous TFs are measured, whereas the TRANS assay evaluates changes in activities of exogenous, chimeric NR-Gal4 proteins. […] At the end of 24 hour incubation, total RNA was isolated using TriZol reagent (Invitrogen). The isolated RNA is then reverse-transcribed using oligo(dT) primer and Mo-MLV reverse transcriptase (Invitrogen) with DNAse I (Ambion) treatment for 30 min. The one-tenth of the produced cDNA was amplified by PCR using Taq DNA polymerase (Invitrogen) and two reporter sequence-specific primers. The PCR products were fluorescently labeled by primer extension with 6-arboxyfluorescein (6-FAM) 5'-labeled reporter sequence-specific primer (2 min at 95 C, 20 s at 68 C and 10 min at 72 C) and these products were digested with 5U of HpaI (New England Biolabs) for 2h at 37 C. The fragments were purified using Qiaquick PCR columns (Qiagen), analyzed on an ABI 3130xL genetic analyzer (Applied Biosystems) with peak positions identified by using a set of X-rhodamine (ROX)-labeled MapMarker1000 molecular weight standards (BioVentures). The raw capillary electrophoresis data was processed using Attagraph software (Attagene).

Which outcome does the source give for `CC(C)(C)C1=CC(=O)C(C(C)(C)C)=CC1=O` here?
The outcome was “inactive”.

Which outcome does the source give for `CCOC(=O)CCc1ccccc1` here?
Its outcome is “inactive”.

With `Cc1cc(=O)oc2cc(N(C)C)ccc12` as the molecule, how does the outcome read?
Its outcome is “inactive”.

With `Cc1ccc(-c2ccccc2)cc1` as the molecule, how does the outcome read?
Its outcome is “inactive”.

With `O=C1NC2NC(=O)NC2N1` (stereo not given) as the molecule, how does the outcome read?
The outcome was “inactive”.

Which outcome does the source give for `CC/C=C\CC/C=C/CO` here?
The outcome was “inactive”.

Which outcome does the source give for `C=C(C)[C@@H]1CC=C(C)C(=O)C1` here?
The outcome was “inactive”.

For `N#Cc1ccc(CC(=O)c2cccc(C(F)(F)F)c2)cc1`, which outcome is on record?
The outcome was “inactive”.

With `COc1cc(C(C)C)ccc1C` as the molecule, how does the outcome read?
Its outcome is “inactive”.

Which outcome does the source give for `ClC(c1ccccc1)(c1ccccc1)c1ccccc1` here?
The outcome was “inactive”.

For `CN1C(=O)c2ccccc2C1=O`, which outcome is on record?
Its outcome is “inactive”.

For `[O-]n1ccccc1=S.[O-]n1ccccc1=S.[Zn+2]`, which AC50 is on record?
The AC50 was 2.87 µM (active).

Which outcome does the source give for `NC(=S)NNC(N)=S` here?
The outcome was “inactive”.

For `NCc1ccco1`, which outcome is on record?
The outcome was “inactive”.

For `N#Cc1cscn1`, which outcome is on record?
The outcome was “inactive”.

Which outcome does the source give for `CC(C)=CCCC(C)CCOC=O` (stereo not given) here?
The outcome was “inactive”.

With `O=C1OC[C@H](Cc2cccc(O)c2)[C@H]1Cc1cccc(O)c1` as the molecule, how does the outcome read?
The outcome was “inactive”.

With `COc1ccccc1[N+](=O)[O-]` as the molecule, how does the outcome read?
Its outcome is “inactive”.

For `CCCCCCCCc1ccc(S(=O)(=O)O)cc1`, which outcome is on record?
The outcome was “inactive”.

For `CC=Cc1ccc(OCC)c(O)c1`, which outcome is on record?
The outcome was “inactive”.

Which AC50 does the source give for `CCCCCCCCCCCCCCN(CCO)CCO` here?
The AC50 was 28.3 µM (active).

Which outcome does the source give for `CC1=NN(c2ccc(S(=O)(=O)O)cc2)C(=O)C1` here?
Its outcome is “inactive”.

Which outcome does the source give for `CCCCOCC` here?
Its outcome is “inactive”.

With `CCOc1ccc(N=Nc2ccc(C=Cc3ccc(N=Nc4ccc(OCC)cc4)cc3S(=O)(=O)O)c(S(=O)(=O)O)c2)cc1` as the molecule, how does the outcome read?
Its outcome is “inactive”.

Which outcome does the source give for `NCCNc1cccc2ccccc12` here?
The outcome was “inactive”.

For `Nc1ccc2c(O)cc(S(=O)(=O)O)cc2c1`, which outcome is on record?
The outcome was “inactive”.

Which outcome does the source give for `CN(C)CCOC(C)(c1ccccc1)c1ccccn1` (stereo not given) here?
Its outcome is “inactive”.

For `CN(C)CCOc1ccc(/C(=C(/CCCl)c2ccccc2)c2ccccc2)cc1`, which AC50 is on record?
The AC50 was 24.6 µM (active).

With `Cc1c(OCC(F)(F)F)ccnc1CS(=O)c1nc2ccccc2[nH]1` (stereo not given) as the molecule, how does the outcome read?
Its outcome is “inactive”.

With `BrCc1cccc(Oc2ccccc2)c1` as the molecule, how does the outcome read?
The outcome was “inactive”.

Which outcome does the source give for `c1ccc(CCc2ccccc2)cc1` here?
The outcome was “inactive”.

Which outcome does the source give for `CC1=CC[C@@]23C[C@@H]1C(C)(C)[C@@H]2CC[C@H]3C` here?
Its outcome is “inactive”.

With `CC(=O)O[C@@H]1C[C@@H]2CC[C@@]1(C)C2(C)C` as the molecule, how does the outcome read?
Its outcome is “inactive”.

With `COC(=O)c1ccc(OC)cc1` as the molecule, how does the outcome read?
The outcome was “inactive”.

Which outcome does the source give for `C=C1CC[C@H](O)C/C1=C/C=C1\CCC[C@]2(C)[C@@H]([C@H](C)/C=C/[C@H](C)C(C)C)CC[C@@H]12` here?
Its outcome is “inactive”.

With `CCCC(C)=O` as the molecule, how does the outcome read?
Its outcome is “inactive”.

Which AC50 does the source give for `CC(C)(C)CC(C)(C)c1ccc(OCCOCC[N+](C)(C)Cc2ccccc2)cc1` here?
The AC50 was 44.9 µM (active).

For `CCCCSCCCC`, which outcome is on record?
The outcome was “inactive”.

Which outcome does the source give for `O=c1[nH]c(=O)c2cn[nH]c2[nH]1` here?
Its outcome is “inactive”.

With `C=C(C)C1CC=C(C)C(=O)C1` (stereo not given) as the molecule, how does the outcome read?
The outcome was “inactive”.
